Compound activity (PubChem BioAssay)
An excerpt weighted towards active compounds, which were near 3.8% of everything screened.
HT1080 IDH1KD tx = kills HT-1080 cells with IDH1 knockdown | AID 686971 | Potency, µM (series often up to 46.1 µM), inactives show at the top dose activity, negative = toxicity, most hits filed as cytotoxic | HT-1080 IDH1 knockdown viability, ATP luminescence, 48 h | 360,000 compounds, 2% hits;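 also: 0% = DMSO wells and -100% = cell-free medium wells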
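Knockdown cells (IDH1KD HT-1080) received compounds 2 h after plating at 750 cells/well and were kept 48 h at 37 °C in 5% FBS RPMI. A CellTiter-Glo luminescence read gave % activity for curve fitting.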
HepG2 tox = HepG2 cytotoxicity, counter-screen for TGF-b inhibitors; HepG2 CAGA-GFP viability, ATP luminescence, 18 h; Potency, µM (top dose mostly 46.1 µM), for inactives: top-dose activity change, negative = cytotoxicity, most hits filed as cytotoxic; 410,000 compounds, 0.76% hits
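CellTiter-Glo luminescence gave cytotoxicity after 18 hours at 37 degrees C. The cells were HepG2 CAGA-GFP in 1% FBS DMEM, stimulated with 500 pg/mL TGF-beta after compound addition. %Activity was normalised to no-cell wells (complete cell-killing) and DMSO (no toxicity), and curves were fitted and classified.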
TGFb inhibitor = blocks TGF-b signaling; HepG2 CAGA-GFP TGF-b/SMAD3 reporter, GFP fluorescence, 18 h; TGF-beta stimulated, 500 pg/mL final; Potency, µM (highest dose often 46.1 µM), without a hit: top-dose activity, negative = inhibition, most hits filed as inhibitors; 410,000 compounds, 1.2% hits; also: % is scaled to controls: 0 for no effect and ±100 for the full control effect; nearly all actives have a fitted effect of over 65% in size
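HEPG2 CAGA-GFP reporter cells (1000/well, DMEM with 1% FBS) received compounds, then recombinant TGF-beta at 500 pg/mL final for 18 hours at 37 degrees C. Per-cell GFP summed per well was normalised to unstimulated and stimulated DMSO controls before curve fitting.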
ATXN viability = viability counter-screen for ATXN expression inhibitors; 400,000 compounds, 0.49% hits; S2 cells (HEK-293 line with an ATXN2-luciferase reporter) viability, CellTiter-Fluor protease fluorescence, 24 h; Potency, µM (top dose mostly 56.7 µM), hits mostly cytotoxic; AID 651635; also: nearly all actives have a fitted effect of over 40% in size
HT1080-NT tox = kills 2HG-producing HT-1080-NT fibrosarcoma cells | 360,000 compounds, 1.6% hits | HT-1080-NT fibrosarcoma viability, CellTiter-Glo ATP luminescence, 48 h | Potency, µM (highest dose often 46.1 µM), for inactives: at the highest dose activity, negative = less viability, actives largely listed as cytotoxic | AID 686970;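 also: NT is the 2HG producing partner of a matched IDH1 knockdown line; 0% = DMSO-treated cells and -100% = media-only wells without cells; nearly all actives have a fitted effect of over 55% in size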
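Viability by CellTiter-Glo luminescence after 48 h compound exposure at 37C of HT-1080-NT cells (750/well, RPMI, 5% FBS). % activity scaled between DMSO wells and medium-only wells, then curve-fitted and categorized by curve class.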
ATXN2 expr inh = ATXN2 expression inhibition; AID 1745845; HEK-293 ATXN2-luciferase reporter, luminescence, 24 h; 360,000 compounds, 0.72% hits; Potency, µM (top dose mostly 57 µM), inactives show at the top dose activity change, negative = inhibition, most hits filed as inhibitors; also: % is scaled to controls: 0 for no effect and ±100 for the full control effect; nearly all actives have a fitted effect of over 55% in size
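ATXN2-luciferase reporter cells (luciferase flanked by upstream and downstream ATXN2 gene portions) were treated 24 h at 37 °C with compounds at up to 57 uM. SteadyGlo luminescence gave expression; GF-AFC fluorescence gave viability.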
* marks the source's active call; other numbers are inactive results; i = inactive; ? = inconclusive; nt = no result shown; [ ] = remark or other dose. Calls follow the shape of the dose curve; as a rule, active = well fitted curve in the direction sought with a large enough effect; inconclusive = small, poorly fitted or top-dose-only effect, or another doubt; inactive = no such curve, though single readings can be large; an effect the other way counts as inactive or inconclusive. Potency is read from the fitted curve at half-maximal effect.

SMILES | HT1080 IDH1KD tx | HepG2 tox | TGFb inhibitor | ATXN viability | HT1080-NT tox | ATXN2 expr inh
CC1CCN(Cc2c(C(=O)N/N=C/c3cc(Br)ccc3O)nnn2-c2nonc2N)CC1 | 2.31µM* | -48.3% | ? | ? | 3.66µM* | ?
COc1ccc(-c2cn[nH]c2-c2ccc(O)cc2O)cc1 | 3.7% | 3.0% | -8.0% | i | 2.3% | -4.4%
O=C(Nc1ccc2c(c1)CCCN2C(=O)c1cccs1)c1cccc(C(F)(F)F)c1 | nt | -10.4% | -7.5% | 35.5µM* | nt | ?
O=C1NC(=O)C(=Cc2ccc(-c3ccc(F)cc3O)o2)S1 | nt | nt | nt | nt | nt | 25.6%
Oc1cc2c(cc1CN1CCc3ccccc3C1)OCO2 | -1.7% | -27.5% | ? | i | -3.3% | 1.7%
Oc1ccc(Nc2nc(NCC3CCCO3)c3ccccc3n2)cc1 (stereo not drawn) | ? | -41.1% | -3.2% | ? | 20.6µM* | 3.2%
CCC(=NCCc1c(C)[nH]c2ccccc12)C1=C(O)CC(c2ccccc2)CC1=O (stereo not drawn) | 8.2µM* | -17.2% | ? | ? | ? | -23.9%
NS(=O)(=O)c1ccc(N/N=C/c2cn(-c3ccccc3)nc2-c2cccs2)cc1 | 20.6µM* | 11.2µM* | 10µM* | i | 23.1µM* | 1.4%
O=C(OCCN1C(=O)c2cccc3c(N4CCOCC4)ccc(c23)C1=O)c1cccc(Cl)c1 | 9.2µM* | 8.0% | 24.8% | nt | 14.6µM* | -37.3%
Cc1nc2ccccc2nc1-c1csc(-c2ccccc2)n1 | nt | -28.4% | ? | nt | nt | nt
COc1nccnc1NS(=O)(=O)c1ccc(N=Cc2c(C)[nH]n(-c3ccccc3)c2=O)cc1 | -7.7% | 3.7% | -1.7% | i | 1.1% | -10.7%
O=C(c1cnc2ccc3ccccc3c2c1)c1cc(F)ccc1O | 8.2µM* | -31.0% | ? | i | 16.4µM* | 8.6%
CC1(O)CC(c2ccc(Cl)cc2)=NN1C(=O)c1ccc(Cl)cc1 (stereo not drawn) | -8.2% | -41.0% | 10µM* | i | -8.9% | nt
CCOC(=O)[C@]12CCCC=C1N(CCC1=CCCCC1)C(=O)[C@H](CC(=O)NCC1CCCCC1)C2 | 23.1µM* | nt | nt | nt | ? | nt
CN(C)CCCN(C(=O)c1ccco1)c1nc2ccc(Br)cc2s1 | 20.6µM* | -71.6% | 0.0% | ? | 23.1µM* | 25.1µM*
COC(=O)COc1ccc(S(=O)(=O)Nc2ccc(C(N)=O)cc2)cc1Cl | 29.4% | -1.6% | -26.5% | i | 20.3% | -8.5%
COc1cccc(-n2c(-c3ccccc3F)nc3c(cnn3-c3ccc(C)cc3)c2=O)c1 | nt | -0.6% | ? | i | nt | 2.0%
COc1ccc(CN2CCC3(CCC(CNC(=O)C4CCCO4)O3)CC2)c(C)c1C (stereo not drawn) | nt | nt | nt | i | nt | nt
CC(O)(COc1ccccc1)c1ccc2c(c1)CN(Cc1ccccn1)CCO2 (stereo not drawn) | nt | nt | nt | i | nt | nt
CCC(=O)Nc1ccc(S(=O)(=O)NCc2ccc3c(c2)CCN3C(=O)c2ccc(C)cc2)cc1 | nt | -26.9% | ? | nt | nt | nt
COC(=O)CCCn1c(-c2ccc(C)cc2)c(C)n2c3c(=O)n(C)c(=O)n(C)c3nc12 | nt | -0.8% | 1.3% | i | nt | 5.0%
CC(C)(C)NCC(O)(c1ccc(Cl)cc1)c1ccc(Cl)cc1 | 14.6µM* | -47.1% | ? | ? | 13µM* | ?
Cc1ccc(-n2c(-c3ccccc3)c[n+]3c2CCC3)cc1 | 5.8µM* | -13.6% | -23.8% | ? | ? | -2.0%[11.3 µM]
CC(C)C(=O)NC(c1cccs1)c1cc([N+](=O)[O-])c2cccnc2c1O (stereo not drawn) | 7.31µM* | -33.5% | ? | i | ? | ?
Cc1c(C(=O)N(C)C2CCOC2)cnn1-c1ncc2c(n1)-c1ccccc1CCC2 (stereo not drawn) | nt | nt | nt | i | nt | nt
SMILES | HT1080 IDH1KD tx | HepG2 tox | TGFb inhibitor | ATXN viability | HT1080-NT tox | ATXN2 expr inh
COc1ccc(/C=N\NC(=O)C2COc3ccccc3O2)cc1O (stereo not drawn) | 11.6µM* | -35.6% | -13.7% | i | 14.6µM* | -1.5%
O=C(Nc1nc(-c2ccccc2)cs1)c1ccc(N2CCOCC2)c([N+](=O)[O-])c1 | ? | -23.7% | -15.8% | ? | ? | 12.6µM*
O=C1C(=C(c2ccccc2)N2CCOCC2)Cc2ccccc21 | 4.61µM* | 8.91µM* | 3.16µM* | ? | 14.6µM* | nt
O=C(N/N=C/c1ccc([N+](=O)[O-])cc1)c1cc(C2CC2)nc2ccccc12 | 23.1µM* | -72.4% | -20.0% | ? | 25.9µM* | ?
COCCNCC(=O)Nc1ccc(C)c(S(=O)(=O)N2CCCCC2)c1 | 5.0% | 1.3% | -9.4% | ? | -4.8% | -37.6%
C(=N\NC1=Nc2cccc3cccc1c23)/c1ccccn1 | ? | 0.7% | 2µM* | ? | -19.8% | nt
Cc1ccc(C(NC(=O)C(C)C)c2cc([N+](=O)[O-])c3cccnc3c2O)cc1 (stereo not drawn) | 14.6µM* | -3.6% | -14.8% | i | ? | ?
COc1ccc(Nc2c(-c3ccco3)nc3ccc(C)cn23)cc1 | -1.6% | -0.3% | 3.5% | i | -2.7% | nt
CC(=O)N1CCCc2cc(S(=O)(=O)N(C)CC(=O)Nc3cccc(C)c3C)ccc21 | nt | -10.8% | -1.0% | i | nt | -13.3%
O=C(NC1CC1)c1ccc2nc(-c3ccco3)c(-c3ccco3)nc2c1 | nt | -11.5% | -16.0% | nt | nt | nt
COc1ccc(-c2cc3nc(C)n(N)c(=O)c3s2)cc1 | 5.8µM* | 2.82µM* | 30.8% | i | 4.11µM* | nt
COc1cccc(CNC(=O)C2CCN(S(=O)(=O)N3CCC4(CC3)OCCO4)CC2)c1 | 1.2% | 2.5% | 2.7% | i | -1.4% | -0.7%
CCC(C)NCCOCCOc1ccc(Cl)c2ccccc12 (stereo not drawn) | 20.6µM* | -51.8% | ? | ? | 16.4µM* | -14.6%[11.3 µM]
NC(CCc1ccccc1)c1csc(NC(=O)NCC2CCCCC2)n1 (stereo not drawn) | ? | -101.6% | ? | ? | 16.4µM* | ?
COc1ccc(Cn2cc3c(-c4ccc(F)cc4)nnc-3c3cc(OC)c(OC)cc32)cc1 | ? | -108.1% | 25.3% | i | ? | 31.6µM*
COc1ccc(CC(=O)Nc2nc(-c3ccc(F)c(F)c3)cs2)cc1 | ? | -15.8% | ? | i | 18.4µM* | ?
Clc1cccc(Cc2c(-c3ccco3)nc3c4ccccc4ccn23)c1 | ? | nt | nt | ? | ? | 61.2%
